This note sets out measurements from PubChem BioAssay (NCI).

This is part of a sample that, as a whole, favours compounds with a hit. Of some 83,000 tested, about 20% had one in any assay.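 Results are percent growth after 48 hours of single-concentration exposure. 100 means growth as in untreated cells, lower positive values show inhibition; negative values down to -100 show cell death.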 Values without a mark were called inactive. Calls of active or inactive are those of the source. Rule for the calls: active = growth percent below 10; inactive = the rest.

This experiment deals with HL-60(TB) leukemia. The experiment in a line: NCI-60 one-dose screen, 48 h (100 = growth as untreated, 0 = no growth, -100 = all killed). Particulars: 10 µM unless noted.
`Nc1nc(-c2cc3c(cc2Cl)NC(=O)/C3=C/c2ccc(Cl)cc2)cs1`: the growth is -11.7% (active).

For `O=C(CCCl)OCCOc1ccccc1`, the growth was 101%.

With `Cc1nc2sc(C(=O)Nc3ccccc3)c(N)c2cc1C(O)c1ccccc1` (stereo not given), the growth was -54% (active).

Take `CC1(C)CC[C@]2(C(=O)O)CC[C@]3(C)C(=CC[C@@H]4[C@@]5(C)Cc6c([nH]c7ccccc67)C(C)(C)[C@@H]5CC[C@]43C)[C@@H]2C1`: the growth is 16.2%.

On to `COc1ccc(C(=O)NCCNc2nccc(-c3c(-c4ccc(F)cc4)nc4sccn34)n2)cc1`, for which the growth was 88.9%.

In the case of `COc1ccc(C(=O)N2C=Cc3ccccc3C2C#N)cc1` (stereo not given), the growth was 66.5%.

On to `O=C1/C(=C/c2cccc(Br)c2)COc2ccc(O)cc21`, for which the growth was -16.7% (active).

On to `CC(=O)Oc1ccc(OC(C)=O)c2ccccc12`, for which the growth was -17.4% (active).

Turning to `C[C@@H]1CC[C@@H]2[C@@H]1[C@H](OC(=O)/C=C/c1ccccc1)[C@]1(C3CCCCC3)C[C@@H](NC(=O)CO)[C@@]2(C)O1`, the growth is 104%.

For `Cn1cc(-c2cnn3c(N)c(Br)c([C@@H]4CCCNC4)nc23)cn1`, the growth was 21.2%.

For the molecule `CCN(CC)CCCCCCNc1cc(OC)c(Cl)c2cccnc12`, the growth is 119%.

Turning to `O=C1C=CC(=O)N1c1cccc2c1CCCC2`, the growth is 34.2%.

In the case of `C/C=C(/C)C(=O)OC1C=C(CO)C(=O)C(OC(=O)/C(C)=C\C)C1C(C)C` (stereo not given), the growth was -32% (active).

Turning to `COc1ccc(-c2oc(=O)ccc2-c2cc(OC)c(OC)c(OC)c2)cc1O`, the growth was -58.9% (active).

Consider `O=C(CSc1nnc(-c2ccc(Cl)cc2)o1)Nc1ccc(C(=O)/C=C/c2ccc(Cl)cc2)cc1`, for which the growth was 84.4%.
